# In PubChem BioAssay (NCATS):
# Several values for one entry are separate records, joined by “and”; a condition that tells them apart may be missing. Identical values can stand only once. Results filed as inconclusive are left out. Values without a mark were called inactive. Activity calls are given as the source filed them. Calls follow the shape of the dose curve; as a rule, active = well fitted inhibition curve with a large enough effect; inconclusive = small, poorly fitted or top-dose-only effect; inactive = no such curve, though single readings can be large or run the other way.
# Target: Cytochrome P450 2C19 (Homo sapiens) (UniProt P33261)
# Sequence (P33261 whole entry, looked up): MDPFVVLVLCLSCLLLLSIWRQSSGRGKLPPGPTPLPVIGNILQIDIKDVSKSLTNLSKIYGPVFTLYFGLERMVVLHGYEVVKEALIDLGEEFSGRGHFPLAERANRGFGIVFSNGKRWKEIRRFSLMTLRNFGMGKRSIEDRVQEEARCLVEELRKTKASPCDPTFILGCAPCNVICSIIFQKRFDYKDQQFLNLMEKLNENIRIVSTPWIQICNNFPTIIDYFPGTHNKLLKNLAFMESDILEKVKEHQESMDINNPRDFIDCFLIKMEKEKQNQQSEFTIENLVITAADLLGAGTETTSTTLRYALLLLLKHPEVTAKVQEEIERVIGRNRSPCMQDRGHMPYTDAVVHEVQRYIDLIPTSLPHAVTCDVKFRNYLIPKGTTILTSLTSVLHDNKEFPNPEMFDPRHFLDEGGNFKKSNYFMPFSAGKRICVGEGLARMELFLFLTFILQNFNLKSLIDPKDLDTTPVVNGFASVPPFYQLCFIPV
# Assay: qHTS Assay for Inhibitors and Substrates of Cytochrome P450 2C19 (AID 899); also: nearly all actives have a fitted effect of over 60% in size
# Conditions: recombinant CYP2C19, luciferin-H EGE luminescence; series mostly up to 57.1 µM; activity, negative = inhibition: at the top concentration
# Method: NIH Molecular Libraries Screening Centers Network [MLSCN]
# NIH Chemical Genomics Center [NCGC]
# The P450 gene superfamily is involved in the metabolism and clearance of xenobiotics. This assay used human CYP2C19 to measure the hydroxylation of ethylene glycol ester of 6' deoxyluciferin (Luciferin-H EGE; […]) to luciferin. The luciferin is then measured by luminescence after the addition of a luciferase detection reagent. Luciferin-H EGE concentration in the assay was equal to its KM for CYP2C19. Inhibitors and some substrates limit the production of luciferin, and decrease measured luminescence.
# NCGC Assay Protocol Summary:
# Two uL of enzyme and substrate mix (final concentrations: 5nM CYP2C19, 10uM Luciferin-H EGE, 50mM KPO4) were dispensed into a white, solid bottom 1536-well microtiter plate. 23nL of compound was transferred by a pin tool. The plate was incubated at 37C for 10 min. Two uL of an NADPH regeneration solution (Promega supplied reagent) was dispensed and the reaction was allowed to continue for 60 min at 37C. Then the reaction was stopped by reconstituted luciferin detection buffer. After another 20 min of incubation the plate was read on the ViewLux (Perkin Elmer) at 60 sec exposure and 2x2 binning. This protocol was carried out with Promega-Glo reagents and further information can be found at http://www.promega.com/tbs/tb325/tb325.pdf. Data were normalized to the to AC100 inhibition (57uM ketoconazole).
# Keywords: P450, CYP2C19, Luciferase, MLSMR, MLSCN, NIH Roadmap, qHTS, NCGC
# % is scaled to controls: 0 for no effect and ±100 for the full control effect; potency is read from the fitted curve at half-maximal effect.
Compound,Potency,"activity, negative = inhibition"
c1ccc2c(c1)[I+]c1ccccc1-2,501 nM (active) and 63.1 nM (active),
CN(N=O)c1ccc(O)c(O)c1,,-19.2%
Nc1ccc(CCN2CCN(c3cccc(C(F)(F)F)c3)CC2)cc1,7.94 µM (active),
CCC1(C)CC(=O)NC(=O)C1,,45.9% [at 25.6 µM]
O=c1c2ccccc2[se]n1-c1ccccc1,1.58 µM (active) and 126 nM (active),
O=c1ccc2[nH]cc(C3=CCNCC3)c2[nH]1,0.126 µM (active),
O=[N+]([O-])c1cc(O)c(O)c([N+](=O)[O-])c1,,-2.32%
CCCn1c(C)c(C(=O)c2ccc3ccccc3c2)c2ccccc21,7.94 µM (active),
O=P(O)(O)C(Cl)(Cl)P(=O)(O)O,,76.3%
CCS(=O)(=O)Nc1cccc(C(=C2CCCCC2)c2cnc[nH]2)c1,0.0079 µM (active),
O=[N+]([O-])c1ccc2nc(N3CCNCC3)ccc2c1,,62.8%
O=S1(=O)N(CCN2CC=C(c3c[nH]c4cc(F)ccc34)CC2)c2cccc3c2N1CCC3,6.31 µM (active),
O=C1C=CC(=O)C=C1,,9.22%
Cc1[nH]c2ccc(O)cc2c1CCN,7.94 µM (active),
CC(C)(C)c1cc(O)ccc1O,,-31.1% [at 11.4 µM]
Cc1c2ccncc2c(C)c2c1[nH]c1ccccc12,6.31 µM (active) and 3.16 µM (active),
